# From PubChem
# This is a sample that favours compounds with a hit; in the whole collection about 8% have one here.
# HT1080-NT tox = kills 2HG-producing HT-1080-NT fibrosarcoma cells; 360,000 tested, 1.6% active; Potency, µM (highest dose often 46.1 µM), usual class: cytotoxic; AID 686970; HT-1080-NT fibrosarcoma viability, CellTiter-Glo ATP luminescence, 48 h;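 note: NT is the 2HG producing partner of a matched IDH1 knockdown line; nearly all actives have a fitted effect of over 55% in size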
#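 Read-out is CellTiter-Glo luminescence after 10 minutes at room temperature, following 48 hours' compound treatment of HT-1080-NT cells (750 cells/well, RPMI, 5% FBS, 37 degrees C).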
# SW480 rereplic = DNA re-replication induction in SW480 cells | SW480 DNA re-replication, Hoechst DNA content imaging, 48 h | Potency, µM (series often up to 46.1 µM), actives largely listed as activators | 340,000 tested, 1.8% active | AID 624297; note: nearly all actives have a fitted effect of over 55% in size
#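 Treated cells incubate 48 hr (37 C, 5% CO2), are stained 40 min with Hoechst, and nuclear fluorescence is enumerated; a rise in nuclei with high DNA signal marks re-replication.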
# HT1080 IDH1KD tx = toxicity to HT-1080 IDH1 knockdown cells (counter line) | HT-1080 IDH1 knockdown viability, ATP luminescence, 48 h | Potency, µM (top dose mostly 46.1 µM), actives largely listed as cytotoxic | 360,000 tested, 2% active | AID 686971
#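 % activity derives from luminescence (CellTiter-Glo), normalised to DMSO and no-cell wells. HT-1080-IDH1KD cells, 750/well, had 48 h compound exposure at 37 °C.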
# KB-V1 MDR tox = KB-V1 MDR subline cytotoxicity; KB-V1 MDR cells viability, CellTiter-Glo, 72 h; Potency, µM (doses to about 46.1 µM), hits mostly cytotoxic; 400,000 tested, 3.4% active; AID 1347076; note: nearly all actives have a fitted effect of over 60% in size
#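 Luminescent ATP read-out (CellTiter-Glo, 10 min) measures survival of drug-selected KB-V1 MDR cells after 72 h, 37 degrees C compound exposure. Medium: phenol-red-free DMEM, 10% FBS. Values from fitted concentration-response curves.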
# KB-3-1 tox = KB-3-1 parental cell cytotoxicity | KB-3-1 viability, CellTiter-Glo ATP luminescence, 72 h | Potency, µM (highest dose often 46.1 µM), most hits filed as cytotoxic | 400,000 tested, 1.4% active; note: nearly all actives have a fitted effect of over 60% in size
#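 Parental KB-3-1 viability, qHTS format: 72 h compound exposure, 37 °C; CellTiter-Glo; media-only wells and DMSO plates as controls; concentration-effect fits on corrected data.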
# MCF10A rereplic = inducers of DNA re-replication in MCF 10A breast cells | MCF 10A DNA re-replication, Hoechst nuclear intensity, 48 h | Potency, µM (doses to about 46.1 µM), most hits filed as activators | 350,000 tested, 2.9% active; note: nearly all actives have a fitted effect of over 50% in size
# A number is an active result; . = inactive; ? = inconclusive; / = no result given; [ ] = dose if it differs, or a comment. Calls come from the whole dose curve; as a rule, active = well fitted curve in the direction sought with a large enough effect; inconclusive = small, poorly fitted or top-dose-only effect, or another doubt; inactive = no such curve, though single readings can be large; an effect the other way counts as inactive or inconclusive.
SMILES,HT1080-NT tox,SW480 rereplic,HT1080 IDH1KD tx,KB-V1 MDR tox,KB-3-1 tox,MCF10A rereplic
C=CCn1c(-c2oc3nc(-c4ccccc4)cc(-c4ccccc4)c3c2N)n[nH]c1=S,.,8.2µM,.,9.2µM,.,7.3µM
CC(C)CC(=O)NCC1(N(C)C)CCCCC1,/,/,/,.,.,/
O=C(CSc1nnc(-c2ccccn2)n1Cc1ccco1)c1ccc(Cl)cc1,.,.,.,9.2µM,.,.
Cc1ccc(S(=O)(=O)c2c(C)nn(C(C)(C)C)c2OC(=O)c2ccco2)cc1,23.1µM,.,?,.,.,13µM
O=C(Cc1ccc(Cl)cc1)NC1CC(=O)N(c2ccc3c(c2)OCCO3)C1 (stereo not drawn),/,/,/,.,.,/
COc1ccc(NC(=O)Nc2ccc3nc([C@@H]4O[C@H](CO)[C@@H](O)[C@H](O)[C@H]4O)[nH]c3c2)cc1OC1CCCC1,.,/,.,.,.,/
CC(C)c1ccc(NC(=O)c2cc(S(=O)(=O)N3CCCCC3)cn2C)cc1,/,/,/,.,.,/
O=Cc1cc2ccccc2nc1SCc1ccc(Cl)c(Cl)c1,4.11µM,?,5.8µM,5.8µM,4.61µM,?
COC(=O)c1cccc(S(=O)(=O)N2CCC(n3nnc4cc(F)ccc43)CC2)c1,.,.,.,16µM,.,.
O=C(NC1CCCC1)C(c1cccnc1)N(C(=O)c1ccco1)c1ccc(F)cc1 (stereo not drawn),.,.,.,.,.,.
COC(=O)C1(C)CN(S(=O)(=O)c2ccc(C)cc2)c2cc(OC)ccc2C1=O (stereo not drawn),.,?,.,?,?,.
CCN(CC)c1ccc(/C=N/NC(=O)c2ccccn2)cc1,.,?,?,?,?,?
NC1=C(Br)C(=O)c2ncccc2C1=O,3.3µM,8.2µM,3.3µM,3.7µM,2.6µM,0.52µM
Cc1nn2c(-c3ccc(S(=O)(=O)N4CCN(CCO)CC4)o3)nnc2c2ccccc12,.,18µM,.,.,.,.
COc1cc(N=Nc2cccc(S(N)(=O)=O)c2)c2ccccc2c1N,21µM,.,15µM,.,23µM,?
CCCCn1c(=N)c(C(=O)NC2CCCCC2)cc2c(=O)n3cccc(C)c3nc21,/,/,/,.,.,/
COc1cccc(CN(C)C(=O)CNC(=O)c2ccc(-c3ccccc3)cc2)c1OC,?,.,4.6µM,?,.,.
CCOc1ccc(NC(=O)C2CCCCN2S(=O)(=O)c2ccccc2)cc1 (stereo not drawn),.,.,.,?,?,.
O=C(Nc1ccc(Cl)cc1)Nc1csc([N+](=O)[O-])c1,13µM,.,10.3µM,?,.,?
COCCn1c(COc2ccc(OC)cc2)nc2ccccc21,.,.,.,8.2µM,.,.
CC(C)(C)NC(=O)NC(=O)CN1CCN(c2ccccc2)CC1,.,.,.,.,.,.
CCOC(=O)[C@H](CCc1ccccc1)N[C@@H](C)C(=O)N1C(=O)N(C)C[C@H]1C(=O)O,/,.,/,/,/,.
CCC(CC)C(=O)N1CCc2cc(OC)c(OC)cc2C1COc1ccc2c(C)cc(=O)oc2c1 (stereo not drawn),/,/,/,?,.,/
Cc1ccccc1NC(=O)c1c(C)nn(-c2ccccc2)c1Cl,.,.,.,.,.,?
Cc1oc(-c2ccc(Cl)cc2)nc1CN1CCCC(C(=O)NCCCN2CCOCC2)C1 (stereo not drawn),.,.,?,18.4µM,?,?
SMILES,HT1080-NT tox,SW480 rereplic,HT1080 IDH1KD tx,KB-V1 MDR tox,KB-3-1 tox,MCF10A rereplic
N=c1c2c(n(Cc3cccc(Cl)c3)c3c1CCC3)CCCC2,6.3µM,.,10µM,.,?,.
Cc1ccc(S(=O)(=O)n2cc(-c3ccccc3)c3ccccc32)cc1,?,3.66µM,?,1.3µM,2.31µM,.
COc1ccc(CSC2=CS(=O)(=O)c3ccccc3N2)cc1,.,.,.,23µM,.,.
COc1ncnc2c1ncn2CCCNCC(c1ccccc1)c1ccccc1,.,/,.,.,.,/
COc1ccc2c(c1)C(=O)N1[C@H]3c4cc(Br)ccc4OC[C@@H]3[C@H](c3ccccc3)[C@]1(C)C(=O)N2,?,20.6µM,?,?,?,4.11µM
CCCOc1ccc(CCc2n[nH]c(=S)n2Cc2ccccc2)cc1,?,.,?,.,.,21µM
O=C(c1ccc(Br)cc1)N1CCN(Cc2ccccc2)CC1,.,.,.,?,.,.
Cc1cc(NC(=O)CCCSc2nc(-c3ccco3)cc(C(F)(F)F)n2)n(-c2ccccc2)n1,.,.,?,2.9µM,.,.
COc1cccc(-c2nn(C)c3sc(C(=O)NCCc4cccc(C)c4)cc23)c1,/,/,/,.,?,/
COc1ccccc1CNS(=O)(=O)c1ccc(-c2cc(C)no2)cc1,4.11µM,.,2.06µM,?,1.3µM,?
N=c1n(CCN2CCCCC2)c2ccccc2n1CC(=O)c1ccc(Cl)c(Cl)c1,20.6µM,?,20.6µM,?,?,10.3µM
Cc1oc(-c2ccc(Cl)cc2)nc1CN1CCC(C(=O)NCCCN2CCCC(C)C2)CC1 (stereo not drawn),13µM,?,16.4µM,.,?,.
COCC(C)NC(=O)CCS(=O)(=O)c1nc(-c2ccc(OC)cc2)cc(C(F)(F)F)n1 (stereo not drawn),?,.,23.1µM,.,.,3.66µM
COc1ccc(NC(=O)/C=C/c2ccc(OC(F)F)cc2)cn1,.,?,?,.,.,21µM
O=C(CNC(=O)c1ccco1)OCC(=O)c1ccc2ccccc2c1,.,.,.,.,.,.
COc1cccc(C(=O)Nc2cc3c(cc2Cl)OCCCO3)c1,.,.,.,23.1µM,.,.
CCC(C)NC(=O)c1cccc(NC(=O)c2nsc3ccccc23)c1 (stereo not drawn),/,/,/,.,.,/
Cc1csc(NC(=O)C2CCN(S(=O)(=O)c3ccccc3F)CC2)n1,.,.,.,15µM,.,.
CN1CCN(c2nc(-c3ccccc3)c3cc(Cl)ccc3n2)CC1,?,7.94µM,.,?,?,3.98µM
O=C(CSc1ncccn1)N1CCN(C(c2ccccc2)c2ccccc2)CC1,?,.,.,18.4µM,.,.
O=S1(=O)N=C(Oc2ccccc2F)c2ccccc21,/,/,/,.,.,/
Cc1cc(C)cc(N(CCC(=O)Nc2nnc(C3CC3)s2)S(=O)(=O)c2ccc(Cl)cc2)c1,.,23µM,?,8.2µM,?,?
CCOc1ccc(NS(=O)(=O)c2ccc3ncsc3c2)cc1,.,.,.,.,.,?
CCOC(=O)c1c(NC(C)=O)sc2c(OCCN(CC)CC)c(Br)ccc12,.,.,.,.,.,.[9.22 µM]
O=C(CCc1nnc2ccc(N3CCC4(CC3)OCCO4)nn12)N1CCCCC1,.,.,.,.,.,.
Cc1cc(C)n(C(C)CC(=O)NCc2ccccc2C)n1 (stereo not drawn),/,/,/,.,.,/
COc1cc2c(cc1NS(=O)(=O)c1cccc(C#N)c1)n(C)c(=O)n2C,/,/,/,.,?,/
